Measurements published in PubChem BioAssay (NCATS).
Inconclusive results are not listed. Where a call stands in place of a potency, no number is given. Active and inactive are the calls of the source. The call rests on the fitted dose curve; in most records, active means well fitted cell-killing curve with a large enough effect; inconclusive means small, poorly fitted or top-dose-only effect; inactive means flat fitted curve, though single readings scatter.
Potency means the concentration at half of the fitted maximal effect.

Experiment: qHTS of pediatric cancer cell lines to identify multiple opportunities for drug repurposing: Primary screen for control Hh wild type fibroblast cells (AID 1347106); further: nearly all actives have a fitted effect of over 55% in size
Conditions: Hh wild-type fibroblast viability, CellTiter-Glo luminescence, 48 h; series mostly up to 46 µM
Method in brief: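 Cells (500-1,000/well) in growth media were settled 5 h at 37 degrees C, then given compounds for 48 h. Viability was read as CellTiter-Glo luminescence. Primary runs used MIPE at 11 points (0.78 nM-46 µM) and NPC at 8 points (0.59 nM-46 µM); follow-ups used 11 points.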
For CN(C)C(=S)SSC(=S)N(C)C, the Potency was 299 nM (active).
With Clc1ccc(CO/N=C(\Cn2ccnc2)c2ccc(Cl)cc2Cl)c(Cl)c1 the Potency was “inactive”.
In the case of O=C(N[C@@H]1N=C(c2ccccc2F)c2cccc3c2N(CC3)C1=O)c1cc2ccccc2[nH]1, the Potency is reported as “inactive”.
For Cc1ncc2n1-c1ccc(Cl)cc1C(c1ccccc1F)=NC2, the Potency was “inactive”.
In the case of C[C@]12CC[C@H]3[C@@H](CCC4=CC(=O)CC[C@@]43C)[C@@H]1CC[C@@H]2C(=O)O, the Potency is reported as “inactive”.
For C[C@H](N)[C@H](O)c1ccc(O)c(O)c1, the Potency was “inactive”.
With O=C(CCl)c1ccc(Cl)cc1Cl the Potency was “inactive”.
For O=C(CCCCl)c1ccc(F)cc1, the Potency was “inactive”.
In the case of CC[C@]1(O)CC[C@H]2[C@@H]3CCC4=CCCC[C@@H]4[C@H]3CC[C@@]21C, the Potency is reported as “inactive”.
In the case of CCCCCCCCC(=O)NCc1ccc(O)c(OC)c1, the Potency is reported as “inactive”.
For O=C(NC(=O)c1c(F)cccc1F)Nc1cc(Cl)c(OC(F)(F)C(F)C(F)(F)F)cc1Cl (stereo unspecified), the Potency was “inactive”.
With Nc1ccc(N)cc1 the Potency was “inactive”.
With CCOC(=O)NC(O)C(Cl)(Cl)Cl (stereo unspecified) the Potency was “inactive”.
With N#Cc1nn(-c2c(Cl)cc(C(F)(F)F)cc2Cl)c(N)c1S(=O)C(F)(F)F (stereo unspecified) the Potency was “inactive”.
For CC(Cc1ccccc1)NCc1ccccc1Cl (stereo unspecified), the Potency was “inactive”.
With C[C@]12Cc3nonc3C[C@@H]1CC[C@@H]1[C@@H]2CC[C@@]2(C)[C@H]1CC[C@]2(C)O the Potency was “inactive”.
